Among the data in PubChem BioAssay AID1776 (NMMLSC, 2009) are fluorescence (KMESF) values, retold here.

The campaign covered roughly 190,000 compounds. About 490 (0.26%) were called active. No stated cut-off is given here; in the data, active means fluorescence above about 89; inactive means the rest. For the sample, actives were picked, then their nearest neighbours and some compounds at random.

The nature of the experiment: compound fluorescence on glutathione beads, profiling panel, artefact control, biophysical, 488/530 nm, flow cytometry (AID 1776).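 Further: glutathione beads carrying GST-tagged Bcl family fusion proteins plus one bare bead set; values are compound well signal with DMSO vehicle wells as background.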 The following applies: GSH beads flow cytometry, compound fluorescence 488/530 nm; at 10 µM; active compounds read high. A general note: A flow cytometer gives signals particle by particle.
Take `Cc1cccc(-n2cc(CN3CCN(C(=O)c4ncn[nH]4)CC3)c(-c3cccc(F)c3)n2)c1`: the fluorescence (KMESF) was 12 (inactive).

Turning to `O=C(NCc1nnc(SCC(=O)N2CCCc3ccccc32)o1)c1ccccc1F`, the fluorescence (KMESF) was 13 (inactive).

Regarding `COCCCNc1nc2c(-c3cccc(C(F)(F)F)c3)nnn2c2ccccc12`, the fluorescence (KMESF) was 16 (inactive). As to `CCN(CC)C(=O)CN(c1cccc([N+](=O)[O-])c1)S(=O)(=O)c1ccccc1`, the fluorescence (KMESF) was 52 (inactive). Then `CCOC(=O)Cc1csc(NC(NC(=O)OCC)(C(F)(F)F)C(F)(F)F)n1`, with 269 (active); and `Cc1ccc2[nH]c(C(=O)O)c(NC(=O)c3ccccc3[N+](=O)[O-])c2c1`, with 10 (inactive); and `CCOC(=O)CNC(=O)CSc1nnnn1-c1cc(C)ccc1C`, with 33 (inactive). With `CC(C)c1nc(CNC(=O)CC2C(=O)NCCN2Cc2ccoc2)cs1` (configuration not stated), the fluorescence (KMESF) is 15 (inactive). Next, `CCCCN(C)CCNC(=O)CSCc1ccc(C)cc1`: 25 (inactive); `CSCC(=O)N1CCCC(C(=O)c2cc(F)ccc2F)C1` (configuration not stated): 11 (inactive).

Regarding `Cc1ccc(CC2S/C(=C(/C#N)C(=O)N3CCOCC3)N(c3ccccc3)C2=O)cc1` (configuration not stated), the fluorescence (KMESF) was 25 (inactive). Next, `Cc1ccccc1CC1(CO)CCCN(Cc2ccc3c(c2)OCCO3)C1` (configuration not stated): 18 (inactive); `CCCCC(NC(=O)c1cccc(Br)c1)C(=O)O` (configuration not stated): 10 (inactive); `O=C(COc1ccc([N+](=O)[O-])cc1)Nc1ccc(N2CCCC2)cc1`: 9 (inactive). Next, `COc1ccc(NC(=O)Cn2c(=O)n(Cc3ccco3)c(=O)c3ccccc32)cc1`: 17 (inactive); `CCCCC(O)(CCCC)C(=O)NN(C(=O)CCl)c1ccccc1`: 9 (inactive); `CNc1nc2c(C)cccn2c(=O)c1C=Nc1ccc(OC)cc1`: 19 (inactive).

As to `O=C(N/N=C/c1ccccn1)C12CC3CC(CC(C3)C1)C2`, the fluorescence (KMESF) was 10 (inactive). Next, `CCO/C=C1\C(=O)N(c2ccc(OCC)cc2)C(=O)c2ccccc21`: 14 (inactive). Turning to `Cc1cc(C)nc(NNC2=CC(=O)CC(C)(C)C2)n1`, the fluorescence (KMESF) is 16 (inactive). Consider `Cc1ccc(Cl)cc1NC(=O)COC(=O)CC(C)(C)C`, for which the fluorescence (KMESF) was 12 (inactive). Next, `CCOC(=O)C1=C(C)NC(SC)=NC1c1ccccc1` (configuration not stated): 34 (inactive). Then `CC(C)C1C2=C(CC(C)(C)CC2=O)ON1c1ccccc1` (configuration not stated), with 52 (inactive). Next, `Cc1nccc(-c2ccc(-n3c(C)ccc3C)cc2)n1`: 9 (inactive); `Cc1ncc(CC(=O)n2cc(C(=O)c3cc(Cl)ccc3O)cn2)s1`: 256 (active). Turning to `Cc1ccc(C2NC(C(=O)O)CS2)cc1` (configuration not stated), the fluorescence (KMESF) is 11 (inactive). Next, `Cc1ccccc1-n1nnnc1SCCCC(=O)c1ccc(F)cc1`: 11 (inactive); `CCc1ccc2ncc(C(=O)c3ccccc3)c(N3CCOCC3)c2c1`: 15 (inactive). Then `CCOc1cc(C(=O)OCC(=O)Nc2cccc(C)c2)ccc1OCC(=O)N1CCOCC1`, with 16 (inactive). Then `O=C(NCCCN1CCOCC1)c1ccc(N2CCCC2)c([N+](=O)[O-])c1`, with 15 (inactive); and `O=C1/C(=C\c2ccsc2)NC(=S)N1c1ccccc1`, with 11 (inactive); and `O=C(COc1ccc(NC(=O)c2ccccc2[N+](=O)[O-])cc1)c1ccc(F)cc1`, with 23 (inactive).

For the molecule `COc1cc([N+](=O)[O-])ccc1NC(=O)CN1CCCC1`, the fluorescence (KMESF) was 10 (inactive). As to `O=C(/C=C/c1ccc(F)cc1)NC(=S)NNC(=O)c1cccnc1`, the fluorescence (KMESF) was 7 (inactive). Then `COc1cc(NC(=O)c2ccccc2NS(=O)(=O)c2ccc(Cl)s2)cc(OC)c1`, with 9 (inactive). As to `O=c1[nH]c(-c2ccccc2)c(-c2ccccc2)[nH]1`, the fluorescence (KMESF) was 20 (inactive). Then `CCOc1ccc(S(=O)(=O)N/N=C(\C)c2ccc(Cl)c(Cl)c2Cl)cc1`, with 18 (inactive); and `COCCSc1nnc(NC(=O)c2cc(OC)c(OC)cc2[N+](=O)[O-])s1`, with 21 (inactive); and `COC(=O)c1ccc(-c2noc(CN(Cc3ccccn3)CC3CCCO3)n2)cc1` (configuration not stated), with 18 (inactive).

As to `CCOC(=O)C1=C(C)NC(C)=C(C(=O)OCC)C1c1ccccn1`, the fluorescence (KMESF) is 252 (active).

`Cc1ccc(Cl)cc1NC(=O)C1CCN(S(C)(=O)=O)CC1`: the fluorescence (KMESF) was 13 (inactive). Next, `CCCCN1C(=S)NC[C@@H]1C(C)CC` (some centres not stated): 20 (inactive); `CCCOCC(O)CC(CC)C(=O)NNC(=S)Nc1ccccc1` (configuration not stated): 13 (inactive). For `CCOC(=O)CNc1nc(Cl)nc(Nc2ccccc2)n1`, the fluorescence (KMESF) was 10 (inactive). Next, `Cc1ccc(C(=O)NC(C)c2ccccc2)cc1Br` (configuration not stated): 15 (inactive). Then `COc1cccc(OC)c1C(=O)NC(=S)NCc1ccco1`, with 10 (inactive). Then `CCN(Cc1ccccc1)S(=O)(=O)c1cc(C(=O)O)ccc1OC`, with 14 (inactive); and `COc1cccc(OC)c1C(=O)OCC(=O)/C(C#N)=C(\C)N`, with 11 (inactive). Regarding `Cc1ccc(C(=O)NN(CCC#N)C2=NS(=O)(=O)c3ccccc32)cc1`, the fluorescence (KMESF) is 20 (inactive). Then `COc1ccccc1N(C(=O)Cn1nnc2ccccc21)C(C(=O)NCc1ccco1)c1ccc(C)o1` (configuration not stated), with 248 (active); and `O=C(COC(=O)c1ccc(Cl)nc1)NCc1cccs1`, with 24 (inactive); and `COC(=O)Cc1c(O)ccn(Cc2cccc(C(F)(F)F)c2)c1=O`, with 11 (inactive). Then `CC1(C)CC(=O)NC=C(c2ccccc2)C1`, with 272 (active); and `COc1cc(NC(=O)c2cc([N+](=O)[O-])ccc2Br)ccc1NC(=O)c1ccco1`, with 8 (inactive). Take `COc1ccc(/C=C2/SC(=O)N(CCCCCC(=O)Nc3ccccc3C(=O)O)C2=S)cc1`: the fluorescence (KMESF) is 9 (inactive). Take `Cc1ccc(CCC(=O)Nc2ncc(Cc3cc(Cl)ccc3Cl)s2)o1`: the fluorescence (KMESF) is 7 (inactive). Take `CC/C(Cc1ccccc1)=N/NC(=O)CCn1nnc2ccccc21`: the fluorescence (KMESF) was 12 (inactive). `Cc1ccc(C)c(-n2ccnc2SCC(N)=O)c1`: the fluorescence (KMESF) is 20 (inactive). Next, `O=C(c1cnn(-c2ccc(Cl)cc2)c1)c1ccccc1O`: 11 (inactive); `O=C(c1ccc(OC2CCN(C(=O)c3cccnc3)CC2)cc1)N1CCCCCC1`: 11 (inactive); `OC(COc1cccc2ccccc12)CN1CCN(c2ccccn2)CC1` (configuration not stated): 265 (active).

For `O=S(=O)(Nc1ccccc1N1CCOCC1)c1ccc(Cl)s1`, the fluorescence (KMESF) was 266 (active).

Consider `O=C(COC(=O)CCCSc1nc2ccccc2[nH]1)Nc1ccc(Oc2ccccc2)cc1`, for which the fluorescence (KMESF) is 11 (inactive). Then `CCOc1cc(/C=N/NC(=O)OC)ccc1OCCSc1ccc(Cl)cc1`, with 13 (inactive). Then `Cc1nn(C)c(C)c1S(=O)(=O)N1CCC(CO)(Cc2ccc(Cl)cc2)CC1`, with 23 (inactive); and `C=CCNC(=S)NNC(=O)COc1c(Cl)cc(Cl)cc1Cl`, with 12 (inactive); and `CC1(C)CC(=O)C(N=Nc2ccc(S(=O)(=O)N3CCCCCC3)cc2)=C(O)C1`, with 11 (inactive).

In the case of `CCN(Cc1ccccc1)C(=O)CN1C(=S)NC(C)(C)CC1C` (configuration not stated), the fluorescence (KMESF) is 20 (inactive).

On to `CN1CCN(C(=O)N2c3ccccc3CCc3ccccc32)CC1`, for which the fluorescence (KMESF) is 13 (inactive). Next, `C/C(=N\NC(=O)NC1CCCCC1)c1ccc(OC(F)F)cc1OC(F)F`: 14 (inactive); `COc1cc(CN2CCN(Cc3ccc(C)cc3)CC2)c([N+](=O)[O-])cc1OC`: 14 (inactive). Turning to `Cc1ccc(CN(Cc2cccnc2)C(=S)Nc2cc(Cl)ccc2C)cc1`, the fluorescence (KMESF) was 15 (inactive). Then `CCOc1ccc(Br)cc1S(=O)(=O)N1CCC(C(=O)O)CC1`, with 10 (inactive); and `Cc1cc([N+](=O)[O-])ccc1NC(=O)C1CCCO1` (configuration not stated), with 8 (inactive). Take `COc1cc(-c2nnn(CC(=O)NCc3ccccc3)n2)cc(OC)c1OC`: the fluorescence (KMESF) was 13 (inactive). Then `CC(Oc1ccccc1)C(=O)NN1Cc2ccccc2C1=N` (configuration not stated), with 9 (inactive). Next, `CCCCN(C(=O)/C=C/c1ccco1)c1c(N)n(CC(C)C)c(=O)[nH]c1=O`: 9 (inactive); `CCCCN1C(=O)/C(=C(/C#N)C(N)=O)c2ccccc21`: 16 (inactive); `O=C(/C=C/c1cn(-c2ccccc2)nc1-c1ccc2c(c1)OCCO2)NCCCN1CCOCC1`: 15 (inactive). In the case of `COC(=O)C1=C(C)N(C)C(=S)NC1c1ccccc1` (configuration not stated), the fluorescence (KMESF) was 13 (inactive).

Turning to `Cc1ccc(C)c(-n2nnnc2SCC(=O)c2c(N)n(C)c(=O)n(C)c2=O)c1`, the fluorescence (KMESF) is 179 (active). Next, `Brc1ccc(CSc2ccc(-c3ccco3)nn2)cc1`: 11 (inactive); `CCOC(=O)c1sc(NC(=O)CSc2nc3c(c(=O)n2-c2ccccc2)SCC3)c(C(=O)OCC)c1C`: 16 (inactive); `CCOc1ccccc1/C=N/NC(=O)CNC(=O)COc1ccccc1`: 13 (inactive). Take `Cc1nn(-c2ccc([N+](=O)[O-])cc2)c(N)c1-c1ccccc1`: the fluorescence (KMESF) was 8 (inactive). As to `COCC(C)NC(=O)CSc1nc2nn(-c3ccccc3)c(=O)c-2c2n1CCCCC2` (configuration not stated), the fluorescence (KMESF) was 25 (inactive).

On to `Cc1ccccc1Nc1nc(N)nc(CSc2ccccc2)n1`, for which the fluorescence (KMESF) was 11 (inactive). Next, `Cc1cccc(N2Cc3ccccc3C2=NC(=O)c2ccc(Cl)nc2)c1`: 8 (inactive). Next, `C/C(=N/NC(=S)Nc1ccccc1)c1ccc2c(c1)OCO2`: 5 (inactive). In the case of `Cc1cccc2c(=O)n3c(nc12)CCCCC3`, the fluorescence (KMESF) was 267 (active). Then `CCN(CC)Cc1nc2sc(C)c(C)c2c(=O)[nH]1`, with 11 (inactive); and `O=C(Nc1ccccc1F)c1ccccc1-c1ccccc1`, with 15 (inactive).
